Test results taken from PubChem BioAssay AID924 (National Center for Advancing Translational Sciences (NCATS), 2007).
In all, about 130,000 compounds went through this assay and about 1,200 (0.92%) were called active. A call without a number means that no potency is given here. Another 3% or so got no clear call; they are omitted. The sample holds actives, similar compounds and a random draw of the others, so the mix is not that of the screen. Calls follow the shape of the dose curve; as a rule, active = well fitted cell-killing curve with a large enough effect; inconclusive = small, poorly fitted or top-dose-only effect; inactive = no such curve, though single readings can be large or run the other way.
Potency is read from the fitted curve at half-maximal effect.

Assay: qHTS Screen for Compounds that Selectively Target Cancer Cells with p53 Mutations: Cytotoxicity of p53ts Cells at the Permissive Temperature; also: nearly all actives have a fitted effect of over 55% in size
Conditions: H1299-p53A138V at 32C, ATP luminescence viability, 24 h; series mostly up to 46.1 µM
How it was run: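 Viability by ATPlite luminescence after 24 h compound treatment (up to 46 uM) at the permissive 32C. Cells are H1299 carrying p53 A138V. Scale runs from DMSO basal to 100 uM tamoxifen as full kill; AC50 from Hill fits.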
In the case of `CCn1cc(C(=O)NCCc2ccccc2)c(=O)c2cc(S(=O)(=O)N3CCCCCC3)ccc21`, the Potency is reported as “inactive”. In the case of `O=C(CCc1nc(CN2CCN(S(=O)(=O)c3ccc(F)cc3)CC2)no1)N1CCCCC1`, the Potency is reported as “inactive”. For `CCOc1ccc(N(Cc2ccccc2)C(=O)c2nc(S(C)(=O)=O)ncc2Cl)cc1`, the Potency was 12.6 µM (active). With `COc1ccc(C2CC(=O)N(Cc3ccccc3C)c3c2c(C)nn3-c2nc(C)cc(C)n2)c(OC)c1` (stereo unspecified) the Potency was “inactive”. For `CCC1(C)CC(=O)c2c(ccc3oc(C(=O)Nc4ccc(C(C)=O)cc4)c(C)c23)O1` (stereo unspecified), the Potency was “inactive”. With `CCOC(=O)N1CCc2c(sc(NCc3cccc(F)c3)c2C(=O)Nc2ccccc2OCC)C1` the Potency was “inactive”. For `CCOc1cc(C2c3c(-c4ccc(Br)cc4)n[nH]c3C(=O)N2c2ccc(Cl)cc2)ccc1O` (stereo unspecified), the Potency was “inactive”. With `CC(C)S(=O)(=O)c1oc(-c2ccc(F)cc2)nc1S(=O)(=O)c1ccc(F)cc1` the Potency was 5.01 µM (active). In the case of `CCC(CC)c1nnc(NS(=O)(=O)Cc2ccccc2)s1`, the Potency is reported as “inactive”. In the case of `CCn1c(CN2CCC(C)CC2)nc2cc(NC(=O)c3ccccc3[N+](=O)[O-])ccc21`, the Potency is reported as “inactive”. With `CCc1ccccc1NC(=O)Cc1ccc(NC(=O)N2CCCCc3ccccc32)cc1` the Potency was “inactive”. In the case of `COc1ccccc1NC(=O)C(=O)c1cc(C)n(-c2ccccc2F)c1C`, the Potency is reported as “inactive”. With `COc1ccc(C(=O)Nc2onc3c2CCCC3)cc1` the Potency was 10 µM (active). With `CC(=O)Nc1ccc(NC(=O)c2cc3sccc3n2Cc2ccc(F)cc2)cc1` the Potency was “inactive”. In the case of `COc1ccc(-c2onc(C)c2C)cc1S(=O)(=O)NCC1CCN(Cc2cccc(F)c2)CC1`, the Potency is reported as “inactive”. With `CC(C)n1c(-c2cccs2)nc2ccccc21` the Potency was “inactive”. For `O=C(Nc1cc(C(F)(F)F)ccc1Cl)c1nc2ccccc2nc1N1CCCCC1`, the Potency was “inactive”. In the case of `COc1ccc(CNC(=O)c2ccc3c(O)c(S(=O)(=O)c4ccccc4)c(=O)[nH]c3c2)cc1`, the Potency is reported as “inactive”. With `CCOc1ccc(CNCCSc2nnnn2C)cc1` the Potency was “inactive”. For `CC(=O)c1cccc(NC(=O)c2nc(-c3ccccc3)n(-c3cccc(C)c3)n2)c1`, the Potency was “inactive”. With `O=C(Nc1cccc(NC(=O)c2ccco2)c1)c1cnccn1` the Potency was “inactive”. For `Cc1nn(CC(=O)NCCc2ccccc2)c(=O)c2c1sc1ccccc12`, the Potency was “inactive”. In the case of `O=C(Nc1nnc(S(=O)(=O)N2CCCCCC2)s1)c1cccc(Br)c1`, the Potency is reported as “inactive”. With `CCCCS(=O)(=O)c1oc(-c2cccs2)nc1S(=O)(=O)c1ccccc1` the Potency was 17.8 µM (active). With `COc1ccccc1CNC(=O)C(=O)NCC(c1cccs1)S(=O)(=O)c1cccs1` (stereo unspecified) the Potency was “inactive”. In the case of `O=C(CN1C(=O)c2cccnc2Oc2ccc(Cl)cc21)NCCc1ccccc1`, the Potency is reported as “inactive”. In the case of `CCOCCCNC(=O)c1ccc2nc(CCc3ccccc3)oc2c1`, the Potency is reported as “inactive”. With `CC(C)c1ccc(-c2nn[nH]n2)cc1` the Potency was 12.6 µM (active). In the case of `c1csc(-c2nc(-c3ccncc3)no2)c1`, the Potency is reported as “inactive”. For `Cc1nc(-c2ccc(NC(=O)c3cccs3)cc2)cs1`, the Potency was 1.26 µM (active). In the case of `CCOc1ccc(C(=O)Nc2ccncc2)cc1`, the Potency is reported as “inactive”. With `COc1ccc(C(CCN(Cc2ccc(OC)c(OC)c2)C(=O)CCl)c2ccccc2)cc1` (stereo unspecified) the Potency was 5.01 µM (active). For `COc1ccc(-n2ncc3c(N4CCc5ccccc54)ncnc32)cc1`, the Potency was “inactive”. For `CCOc1ccc(NC(=O)CN(Cc2ccccc2)S(=O)(=O)c2ccc(Cl)cc2)cc1`, the Potency was “inactive”. For `CCCCOc1ccc(NC(=O)c2cc3c(n(-c4ccc(Cl)cc4)c2=O)CCCC3=O)cc1`, the Potency was “inactive”. In the case of `Cc1cc(Cl)ccc1NC(=O)Cc1ccc(NC(=O)N2CCCCc3ccccc32)cc1`, the Potency is reported as “inactive”. In the case of `Cc1ccsc1C(=O)OCC(=O)c1cc(C)n(CC2CCCO2)c1C` (stereo unspecified), the Potency is reported as 5.01 µM (active). For `CCN(C(=O)Cn1c(=O)nc(-c2ccccc2)c2cc(Cl)ccc21)c1cccc(C)c1`, the Potency was “inactive”. For `COc1cn(CC(=O)Nc2cccc(C)c2C)c(CN2CCCCC2)cc1=O`, the Potency was “inactive”. For `Cc1ccc2cc3cc(C(=O)N4CCCCCC4)oc3nc2c1`, the Potency was 10 µM (active). With `CCc1ccc(NC(=O)CN2CCSc3ccc(S(=O)(=O)N4CCCC4)cc32)cc1` the Potency was “inactive”. In the case of `Cc1ccsc1C(=O)OCC(=O)c1cc2ccccc2o1`, the Potency is reported as “inactive”. In the case of `CCOc1ccc2oc(=O)cc(CN3CCN(C(=O)c4ccc(F)cc4)CC3)c2c1`, the Potency is reported as “inactive”. In the case of `COc1ccc(-n2c(=O)c3c(c4cc(OC)ccc4n3C)n(Cc3cccc(C)c3)c2=O)cc1`, the Potency is reported as “inactive”. With `Cc1nnc(NC(=O)CSc2nc3c([nH]c4ccccc43)c(=O)n2-c2cccc(Cl)c2)s1` the Potency was “inactive”. With `Cc1ccnc(NC(=O)c2ccc(NC(=O)c3ccco3)cc2)c1` the Potency was “inactive”. In the case of `Cn1c(=NC(=O)CSCC(=O)N2CCCCC2)sc2ccccc21`, the Potency is reported as “inactive”. With `COc1ccc(CCNC(=O)c2cc(-c3ccc4c(c3)OCO4)on2)cc1OC` the Potency was “inactive”. With `CCOc1ccc(-c2nonc2NC(=O)c2oc3ccc(C)cc3c2C)cc1OCC` the Potency was “inactive”. With `CCOc1ccccc1NC(=O)CN1CCCN(Cc2cccc(Cl)c2)S1(=O)=O` the Potency was “inactive”. For `CCCCn1c(=N)c(S(=O)(=O)c2ccccc2)cc2c(=O)n3cccc(C)c3nc21`, the Potency was “inactive”. With `O=c1oc2cc(O)ccc2cc1-c1ccc(F)cc1` the Potency was “inactive”. With `CCN(CC)S(=O)(=O)c1cc(C(=O)Nc2ccccn2)ccc1C` the Potency was 10 µM (active). With `COc1ccc(S(=O)(=O)NCC(c2ccc(N(C)C)cc2)N2CCc3ccccc32)cc1OC` (stereo unspecified) the Potency was “inactive”. For `COc1ccc(C)cc1N(C)C(=O)c1c(C)oc2ncnc(N3CCOCC3)c12`, the Potency was “inactive”. In the case of `O=C(Cn1nnc(-c2ccccc2)n1)NCc1ccccc1`, the Potency is reported as “inactive”. For `CC(C)c1nc(-c2ccccn2)no1`, the Potency was “inactive”. For `CCC(=O)Oc1cccc(C(=O)Nc2ccc(-c3nnc(-c4ccco4)o3)cc2)c1`, the Potency was “inactive”. For `CCOc1ccccc1NC(=O)c1ccc2c(c1)CCN2S(=O)(=O)c1ccc(C)cc1`, the Potency was “inactive”. With `COC(=O)c1ccc2c(=O)n(CC3CCCO3)c(=S)[nH]c2c1` (stereo unspecified) the Potency was “inactive”. With `O=C(c1ccc(Cl)cc1)n1nc(-c2cccnc2)nc1NCc1ccc(F)cc1` the Potency was “inactive”. For `COc1c2c(cc3occ(-c4ccc5c(c4)OCO5)c(=O)c13)OC(C)(C)C=C2`, the Potency was 10 µM (active). In the case of `Cc1ccc(S(=O)(=O)c2nc(-c3ccco3)oc2SCC(=O)Nc2ccc(F)cc2)cc1`, the Potency is reported as “inactive”. With `COc1ccccc1CN1CCC(CNC(=O)c2cnn(-c3ccccc3Cl)c2C2CCN(C(=O)OC(C)(C)C)CC2)CC1` the Potency was “inactive”. In the case of `NC(=O)CSc1oc(-c2cccs2)nc1S(=O)(=O)c1ccccc1`, the Potency is reported as “inactive”. In the case of `COC(=O)c1sc(NC(=O)c2ccc(OC)cc2OC)nc1C`, the Potency is reported as 0.398 µM (active).
